Results as given in ChEMBL document CHEMBL4513216, “Probing the Open Global Health Chemical Diversity Library for Multistage-Active Starting Points for Next-Generation Antimalarials” (ACS Infect Dis, 2020).
Among all 69,000 compounds or so, about 8,600 (12%) showed an effect of 50% or more. Many of the other results were omitted from the sample, so strong results are more common in it than they were.

Tested on: Plasmodium berghei
Assay: Screen against P. berghei liver stage (PbLuc), transformed with Luciferase, at 10uM
Format: functional, HepG2
Settings: tested at 10 uM

SMILES	INHIBITION
O=C1CC(c2ccc(F)c(F)c2)c2snc(C(=O)O)c2N1 (stereo not given)	27.6%
O=C(COc1ccccc1)NCC1CCN(Cc2ccsc2)CC1	27%
O=C(CCn1ccccc1=O)Nc1ccc(C(=O)O)cc1	12.7%
O=C(c1ccsc1)N1CCO[C@@H]2CN(Cc3cccs3)C[C@@H]2C1	-2.46%
Cc1ccc(NC(=O)N(CCO)Cc2ccsc2)cc1	-71.5%
OCC1COCCN(Cc2cc(C3CCCCC3)no2)C1 (stereo not given)	41%
COc1ccc(OCCN(C)S(=O)(=O)c2cnn(C)c2)cc1	11.5%
Cn1cc(NC(=O)CNC(=O)N2CCN(c3ccc(Cl)cc3)CC2)cn1	28.5%
O=C(NC1CCC1)[C@@H]1CC[C@@H]2[C@@H](CCN2CCc2ccccc2)O1	42.1%
COc1ccc(OCCNC(=O)CN(C)Cc2nnc(C)n2C)cc1	-10.8%
Cn1c(CN2CCOCC2)nnc1C1CCN(C(=O)C2CCCC2)CC1	50.1%
CC(C)C(=O)NCCCNC(=O)Nc1cc(-c2ccccc2)ns1	-89.2%
Nc1ncnc2[nH]c(N3CCCCC3)nc12	4.12%
CN(CCC#N)C(=O)CN1CCCC1c1ccsc1 (stereo not given)	10.5%
O=C(c1ccoc1)N1CCC2(CC1)COC(COCc1ccccn1)C2 (stereo not given)	23.8%
NCc1ccc(Oc2cccc(Cl)c2Cl)nc1	28.7%
CC(Cn1cccn1)NCc1nc(-c2ccco2)no1 (stereo not given)	12.7%
Cc1noc(C(C)N2CCN(Cc3cccc(C#N)c3)CC2)n1 (stereo not given)	21.5%
CC(C)Nc1nc2c(s1)C(=O)CN(C(=O)NCc1ccccc1)C2	73.8%
CN(C)c1cc(C(=O)NCCc2nnc(-c3ccco3)[nH]2)ccn1	17.4%
O=C(c1n[nH]cc1Br)N1CCOCC1	33.3%
Cc1nnc(C[C@@H]2COC[C@H]3CN(C(=O)c4ccco4)C[C@@H]23)o1	2.4%

SMILES	INHIBITION
Cc1ccn(-c2ccc(NCc3cccnc3N3CCCCC3)nn2)n1	34.4%
CC(C)n1ccnc1CN1CCOC(CCc2ccccc2)C1 (stereo not given)	9.34%
Cc1nn(CC(=O)O)c2nccc(-c3ccc(F)cc3)c12	39.5%
Cc1nn(C)c(N(C)C)c1CNCc1ccccc1CO	15.3%
CC(C)N1CCc2onc(Cn3cccc3)c2C1	4.02%
OCc1cn([C@@H]2c3ccccc3C3(CCNCC3)[C@H]2O)nn1	-76.9%
Cc1cc(C(=O)N(C)C)nc(C2(C)CCCN2c2ccccc2)n1 (stereo not given)	23.9035%
Cc1cccc(S(=O)(=O)N2CCCC3(CCCN3S(C)(=O)=O)C2)c1 (stereo not given)	-61.6%
O=c1[nH]c2cn(-c3cccc(F)c3)c(=O)n2[nH]1	48%
O=C(CCc1ccccc1)NCC1CCN(Cc2ccccc2)CC1	54.2%
Cn1nc(C(=O)NC2CC(C)(C)NC(C)(C)C2)cc1NC(=O)C1CC1	21.8%
COCC(=O)N1CCC2(CC1)CN(CC1CC1)c1ccc(F)cc12	77.4%
COCCNc1cc(-c2ccccc2C(N)=O)c2cc[nH]c2n1	60.3%
CCN1CCC2(CCN(Cc3nccs3)CC2)C1=O	-28.8%
O=C(Nc1ccccc1OCCc1ccccn1)N1CC[C@@H](O)C1	-48.1%
CC1(C(=O)NC2CCCC2)CN(c2cnccn2)CCO1 (stereo not given)	12.3%
CCc1cc(NC(=O)C2CCCN(C(=O)c3ccncc3)C2)[nH]n1 (stereo not given)	8.86%
COCCN1CCc2ccccc2NCCC1=O	16.9%
COc1ccc2[nH]c3c(c2c1)CN(c1cc(NCCO)nc(N)n1)CC3	54.8%
O=C(C1CC1)N1CC2(CCN(CC3CC3)CC2)c2cc(F)ccc21	-15.9%
CC(C)CC(C)N(C)Cc1nnc(-c2ccco2)o1 (stereo not given)	-17.5%
CCCN1CCN(Cc2cn(CCC(N)=O)c3ccccc23)CC1	39.8%

SMILES	INHIBITION
CCc1nnc(CN2CCc3cnc(C)nc3C2)o1	-36.6%
Cc1ccc(C(=O)Nc2nc(C)no2)cc1	23.7%
N#CC1(NC(=O)c2ccc(-c3nc(C4CC4)n[nH]3)cc2)CCSC1 (stereo not given)	22%
CN(C)CCN(C)C(=O)c1cn(CC2CCCCC2)nn1	-9.54%
CC[C@@H](CO)Nc1nccc(-c2cnc3sc(C)cn3c2=O)n1	11.5%
COCC(O)CN(C)c1cc(C(F)(F)F)nc(-c2cccnc2)n1 (stereo not given)	85.1%
COc1ccnc(CN2CCC=C(C(C)NC(C)=O)C2)c1OC (stereo not given)	36.2%
CCC(O)CN1CCN(C(=O)C2(c3ccc(C)c(OC)c3)CC2)CC1 (stereo not given)	-6.34%
N#Cc1ccc(CN(CC(N)=O)C2CCCC2)c(Br)c1	90.2%
O=C(c1ccn(COc2ccc(F)cc2)n1)N1CCCC1	-28%
COc1cccc(-c2c[nH]c(C3CCCN3)n2)c1 (stereo not given)	-8.45%
Cc1ccc(S(=O)(=O)N(CC(N)=O)CC(C)C)cc1C	-14.2%
Cn1ccc2ccc(C(=O)Nc3nc[nH]n3)cc21	46.4%
CC(C1CCN(Cc2cnc(-c3cccs3)nc2)CC1)N(C)C (stereo not given)	18.8%
CC(C)n1c(=O)c2ccccc2n(CCN2CCCCC2)c1=O	3.19%
O=C(c1cnccn1)N1C[C@@H]2OCC(=O)N(CC3CCCCC3)[C@@H]2C1	26.4%
Cc1noc(CCCC(=O)NCCc2cc3ccccc3[nH]2)n1	7.18%
COCCN1CCN(CC2CCCCO2)CC1 (stereo not given)	51.7%
CN(Cc1cnn(C)c1)C(=O)NCCc1ccc2c(c1)OCO2	-24.75%
Cc1cc2c(cc1C)OC(C(=O)NCCNC(=O)C1CCCC1)C2 (stereo not given)	-35.1%
Cc1ccc(S(=O)(=O)CCC(=O)NCc2nnc3n2CCC3)cc1	-2.34%
Cc1nc(CN2CCCC3(CCN(c4cnn(C)c4)C3=O)C2)cs1 (stereo not given)	6.55%

SMILES	INHIBITION
CCC(CC)NC(=O)c1ncn2c1CN(CC)S(=O)(=O)c1ccccc1-2	52%
O=C(c1ccc[nH]1)N1CCC2(CCCN2Cc2cccnc2)CC1	4.02%
Cc1ccc(CN2CCC3(C2)C(=O)N(CC(C)C)c2ccccc23)s1 (stereo not given)	65.1%
Cc1nc(N2CCCCC2)ncc1-c1cc(O)nc(N2CCCCC2)n1	25.1%
Cc1nc(C2CCN2c2ncccn2)cc(N(C)C)n1 (stereo not given)	10.9%
Cc1cnn(C2CCCN(C(=O)CCc3ccncc3)C2)c1 (stereo not given)	26.4%
O=C(NCCCN1CCOCC1)c1cccc(OCc2ccccc2)c1	30%
CC(c1cccnc1)N(C)Cc1ccccn1 (stereo not given)	70.4%
Cc1ccnn1CCC(=O)N1CCCC2(C1)NC(=O)c1ccccc1O2 (stereo not given)	-2.2%
Cc1noc([C@H]2C[C@H]3OCC[C@H]3N(C3CCC3)C2)n1	92%
NC(=O)C1CCCN1C1CCN(C(=O)c2ccc3c(c2)OCO3)CC1 (stereo not given)	19.9%
CN(C)CCO[C@@H]1CC[C@H]2[C@H]1OCCN2C(=O)c1ccccc1F	35.2%
Cc1ccc(S(=O)(=O)NC(=O)CCOCc2ccccc2)s1	36.3%
CCNC(=O)N(C)CCCc1n[nH]c(N)c1C#N	40.9%
CC(C)N(CCNC(=O)c1[nH]nc2ccc(I)cc12)C(C)C	58.2%
Cc1noc([C@@H]2C[C@H]3OCC[C@H]3N(Cc3sccc3C)C2)n1	54.4%
COc1ccc(CC(=O)N2CCCCC2Cn2cccn2)cc1 (stereo not given)	-8.11%
COc1ccccc1CN(Cc1cccs1)S(=O)(=O)N(C)C(C)C	67.5%
Cn1ncc(NCc2cccc(F)c2)c(Cl)c1=O	-5.25%
COc1cc(C)nc(N2CCN(Cc3nccn3C)CC2)n1	41.4%
Cc1cnc(C)c(N2CCC(c3nnc(CN(C)C)n3C3CC3)CC2)n1	77.8%
CCN(C)c1ncnc2c1CCN(C(=O)c1ccsc1)CC2	14.9%

SMILES	INHIBITION
CN(C)S(=O)(=O)NCc1cccnc1Oc1ccc(F)cc1F	31.7%
COCCNC(=O)C1CCCN(c2ccc3nncn3n2)C1 (stereo not given)	-21.9%
Cc1ccc(C(=O)N(C)Cc2ccc3c(c2)OCO3)c(=O)[nH]1	17.8%
CN(C)C(=O)COCc1nnc2n1CCN(Cc1ccoc1)C2	45.8%
CC1CCC(NC(=O)CNC2(c3ccc(Br)cc3)CCOCC2)CC1 (stereo not given)	12.8%
Cc1ccc(S(=O)(=O)NC(C)(C)CN)c(F)c1	-21.8%
Cc1nc(C2CCCN2C(=O)CC2CCCC2)ncc1C(N)=O (stereo not given)	17.1%
Cc1ncsc1CN1CCN(C2CCOCC2)CC(C(N)=O)C1 (stereo not given)	25.6%
Cc1nn(C)c(C)c1C1COCCN1c1ncncc1Br (stereo not given)	57.7%
Cc1csc(C(C)(C)NCc2ncc(-c3ccccc3)o2)n1	-20.3%
Cc1cc(C(F)(F)F)nc(C2COCCN2S(C)(=O)=O)n1 (stereo not given)	33.65%
CC(=O)Nc1ccc(CN2CCCC(c3cc4ncccc4[nH]3)C2)cc1 (stereo not given)	50.95%
Cc1occc1C(=O)N1CCO[C@H]2[C@H](OCc3cccnc3)CC[C@@H]21	34.4%
CCCn1nccc1-c1cc(C2CCN(C(C)=O)CC2)ccn1	12.3%
CC(C)c1noc(CCC(=O)Nc2cc(F)ccc2F)n1	34%
COc1cccc(-c2c[nH]c(C)n2)c1F	-114%
CC(=O)NCc1cc2n(n1)CCN(Cc1cccc(Cl)c1F)C2	10.7%
CC(NS(=O)(=O)CCc1ccccn1)c1ccccc1Br (stereo not given)	-9.35%
Cc1cc(C(=O)N[C@H]2COC[C@@H]2N2CCOCC2)c2ccc(F)cc2n1	55.4%
CCC(CC)c1nnc(NC(=O)N2CCC(C(N)=O)CC2)s1	12.6%
CCC[C@@H]1CN(Cc2cc(C#N)n(C)c2C)C[C@H]1NS(C)(=O)=O	64.4%
O=S(=O)(c1cn[nH]c1)N1CCC(O)(CN2CCOCC2)C1 (stereo not given)	38.5%
